Experimental data: the supplement of paper PMC11741263, “Chemoproteomic Profiling of C. albicans for Characterization of Anti-fungal Kinase Inhibitors” (bioRxiv, 2025)

Columns and labels:
Experiment in all cases: MIB bead binding, log2 fold change vs DMSO (log2 ratio); higher = less competition (weaker engagement)
[1] = biological target: T1, ATG1 (UniProt Q5A649)
T1 sequence (whole entry): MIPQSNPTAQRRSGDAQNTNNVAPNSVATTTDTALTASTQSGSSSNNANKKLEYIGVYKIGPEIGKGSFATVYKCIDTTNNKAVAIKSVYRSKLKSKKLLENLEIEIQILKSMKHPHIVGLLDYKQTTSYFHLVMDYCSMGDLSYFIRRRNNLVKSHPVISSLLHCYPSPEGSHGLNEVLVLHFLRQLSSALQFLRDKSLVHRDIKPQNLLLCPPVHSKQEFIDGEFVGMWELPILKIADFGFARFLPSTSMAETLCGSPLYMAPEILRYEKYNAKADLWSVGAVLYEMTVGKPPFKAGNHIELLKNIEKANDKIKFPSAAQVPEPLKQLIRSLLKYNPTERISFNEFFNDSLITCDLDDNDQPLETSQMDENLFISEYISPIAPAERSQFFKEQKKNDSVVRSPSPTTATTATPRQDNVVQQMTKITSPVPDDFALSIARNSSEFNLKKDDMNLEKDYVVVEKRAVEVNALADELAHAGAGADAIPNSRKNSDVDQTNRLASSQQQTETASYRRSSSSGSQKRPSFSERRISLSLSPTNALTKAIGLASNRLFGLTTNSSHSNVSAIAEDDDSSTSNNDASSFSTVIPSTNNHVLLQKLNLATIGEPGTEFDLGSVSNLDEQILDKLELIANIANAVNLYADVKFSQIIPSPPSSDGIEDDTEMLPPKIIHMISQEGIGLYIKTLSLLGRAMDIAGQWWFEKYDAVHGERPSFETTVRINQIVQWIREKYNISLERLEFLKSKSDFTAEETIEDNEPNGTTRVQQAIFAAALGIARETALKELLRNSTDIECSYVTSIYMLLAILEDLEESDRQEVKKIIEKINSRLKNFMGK

[2] = biological target: T2, PKC1 (UniProt P43057)
T2 sequence (whole entry): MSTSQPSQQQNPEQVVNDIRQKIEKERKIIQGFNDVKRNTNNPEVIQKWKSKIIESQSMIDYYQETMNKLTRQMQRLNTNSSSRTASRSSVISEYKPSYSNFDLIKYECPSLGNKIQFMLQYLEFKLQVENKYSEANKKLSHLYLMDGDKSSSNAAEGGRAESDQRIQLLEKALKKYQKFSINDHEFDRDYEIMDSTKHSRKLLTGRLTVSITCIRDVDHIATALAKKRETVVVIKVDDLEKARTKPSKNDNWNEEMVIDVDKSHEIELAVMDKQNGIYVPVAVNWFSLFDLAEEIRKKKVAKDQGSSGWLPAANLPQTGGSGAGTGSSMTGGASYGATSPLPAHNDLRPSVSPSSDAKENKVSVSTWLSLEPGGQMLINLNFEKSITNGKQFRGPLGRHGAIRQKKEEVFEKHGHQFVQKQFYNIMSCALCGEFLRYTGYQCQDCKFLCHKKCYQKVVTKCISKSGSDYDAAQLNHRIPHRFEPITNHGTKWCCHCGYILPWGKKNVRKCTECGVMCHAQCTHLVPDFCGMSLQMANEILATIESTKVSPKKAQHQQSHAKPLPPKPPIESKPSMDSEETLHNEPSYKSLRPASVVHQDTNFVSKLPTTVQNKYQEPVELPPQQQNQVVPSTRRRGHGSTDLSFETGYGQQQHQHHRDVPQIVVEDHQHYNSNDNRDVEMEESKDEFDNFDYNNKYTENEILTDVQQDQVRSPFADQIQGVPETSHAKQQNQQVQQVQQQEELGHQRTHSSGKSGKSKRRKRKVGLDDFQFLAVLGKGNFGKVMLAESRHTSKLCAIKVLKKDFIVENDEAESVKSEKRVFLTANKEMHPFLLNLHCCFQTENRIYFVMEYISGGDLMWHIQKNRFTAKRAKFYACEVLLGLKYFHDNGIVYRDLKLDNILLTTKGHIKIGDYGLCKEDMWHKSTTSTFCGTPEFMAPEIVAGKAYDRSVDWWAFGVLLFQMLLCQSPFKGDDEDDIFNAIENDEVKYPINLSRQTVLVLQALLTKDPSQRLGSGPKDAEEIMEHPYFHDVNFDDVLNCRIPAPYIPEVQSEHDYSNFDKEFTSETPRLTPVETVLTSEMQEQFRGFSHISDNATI

[3] = biological target: T3, PKH2 (UniProt Q5A3P6)
T3 sequence (whole entry): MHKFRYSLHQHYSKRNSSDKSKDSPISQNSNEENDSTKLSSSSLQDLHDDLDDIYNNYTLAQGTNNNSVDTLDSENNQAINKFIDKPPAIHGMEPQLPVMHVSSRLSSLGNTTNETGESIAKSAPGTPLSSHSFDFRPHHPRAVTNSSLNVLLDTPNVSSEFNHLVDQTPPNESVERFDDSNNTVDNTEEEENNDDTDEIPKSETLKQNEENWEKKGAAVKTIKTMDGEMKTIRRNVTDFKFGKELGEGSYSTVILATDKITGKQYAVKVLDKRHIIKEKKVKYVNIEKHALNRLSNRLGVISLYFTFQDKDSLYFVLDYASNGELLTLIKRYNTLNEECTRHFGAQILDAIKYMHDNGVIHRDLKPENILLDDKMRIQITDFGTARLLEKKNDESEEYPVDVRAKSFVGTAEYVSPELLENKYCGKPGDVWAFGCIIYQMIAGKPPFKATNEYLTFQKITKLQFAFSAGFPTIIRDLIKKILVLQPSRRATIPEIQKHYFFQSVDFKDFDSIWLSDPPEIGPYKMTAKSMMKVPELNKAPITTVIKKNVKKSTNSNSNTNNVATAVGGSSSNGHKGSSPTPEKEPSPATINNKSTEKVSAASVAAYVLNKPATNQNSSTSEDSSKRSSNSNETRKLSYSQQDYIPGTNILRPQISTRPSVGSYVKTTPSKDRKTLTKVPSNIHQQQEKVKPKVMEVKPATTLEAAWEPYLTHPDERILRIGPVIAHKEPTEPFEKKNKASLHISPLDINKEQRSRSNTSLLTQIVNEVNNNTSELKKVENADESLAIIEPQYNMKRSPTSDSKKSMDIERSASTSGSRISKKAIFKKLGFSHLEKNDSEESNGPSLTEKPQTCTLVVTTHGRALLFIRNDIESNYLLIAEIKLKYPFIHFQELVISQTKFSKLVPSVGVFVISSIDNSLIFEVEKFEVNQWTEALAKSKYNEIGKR

With `Cc1[nH]nc2ccc(-c3cc(OC[C@@H](N)Cc4ccccc4)cnc3-c3ccoc3)cc12` the “MIB bead binding (log2)” value ([1]; 0.1 µM) was -0.123, the “MIB bead binding (log2)” value ([1]; 1 µM) was -0.147 and the “MIB bead binding (log2)” value ([1]; 10 µM) was -0.524. For the same molecule, the “MIB bead binding (log2)” value ([2]; 0.1 µM) was -0.235, the “MIB bead binding (log2)” value ([2]; 1 µM) was 0.00546 and the “MIB bead binding (log2)” value ([2]; 10 µM) was -0.233. For the same molecule, the “MIB bead binding (log2)” value ([3]; 0.1 µM) was -0.165, the “MIB bead binding (log2)” value ([3]; 1 µM) was -0.0865 and the “MIB bead binding (log2)” value ([3]; 10 µM) was -0.756.
